Assays:
Conditions in all cases: concentration: 1 μM, replicates: in singlicate; n = 1
[1] = tested on: PAK1
[2] = tested on: PAK2
[3] = tested on: PAK3
[4] = tested on: PAK4
[5] = tested on: PAK6
[6] = tested on: PAK7
[7] = tested on: T1, PCTK1
T1 construct: gene CDK16

[8] = tested on: T2, PCTK2
T2 construct: gene CDK17

[9] = tested on: T3, PCTK3
T3 construct: gene CDK18

[10] = tested on: PDGFRA
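Note: KINOMEscan kinase panel screen.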

Compound	%Inh [1] [%]	%Inh [2] [%]	%Inh [3] [%]	%Inh [4] [%]	%Inh [5] [%]	%Inh [6] [%]	%Inh [7] [%]	%Inh [8] [%]	%Inh [9] [%]	%Inh [10] [%]
Clc1cc(Nc2ncnc3cc[nH]c23)ccc1OCc1ccccn1	10	29	39	10	29	7	2	19	19	29
CNc1nccc(-c2c(-c3ccc(F)cc3)ncn2CCCN2CCOCC2)n1 [SB-222516]	65	85	0	0	0	0	0	0	0	0
COc1ccc(NC(=O)Nc2ccc(C)c(-c3ccc(C(=O)Nc4ccncc4)cc3)c2)cc1 [GSK1398475]	0	0	3	0	0	9	0	0	0	28
COc1ccc(-c2oc3ncnc(N)c3c2-c2ccc(OC)cc2)cc1 [SB-589132]	0	16	14	0	0	0	0	0	14	17
CC(C)(C)OC(=O)NC1CCCN(c2cc(-c3ccc4c(N)n[nH]c4c3)nc(N)n2)C1 (stereo not shown) [GSK2286096]	0	1	0	0	0	0	4	6	17	0
Nc1nc(-c2ccc3c(N)n[nH]c3c2)cc(N2CCC[C@@H](C(=O)Nc3ccccc3)C2)n1.O=C(O)C(F)(F)F.O=C(O)C(F)(F)F [GSK2288359]	2	0	27	0	0	6	14	8	0	15
Cl.Fc1ccccc1COc1ccc(Nc2ncnc3ccc(-c4nnc(C(F)(F)F)o4)cc23)cc1Cl [GW424170]	0	0	0	0	0	10	0	0	17	0
CCc1nc(-c2cccc(C)c2)c(-c2ccnc(NC(=O)c3ccccc3)c2)s1	0	0	2	0	3	0	24	7	1	0
COc1cc2ncnc(Nc3ccc(OCc4ccccc4Br)c(Cl)c3)c2cc1OC.Cl [GI261590]	14	22	38	0	0	5	0	0	0	0
Cl.c1ccc(Cn2ccc3cc(Nc4ncnc5ccccc45)ccc32)cc1 [GW275568]	12	13	0	9	8	35	0	16	18	2
Fc1cccc(COc2ccc(Nc3ncnc4sc(-c5ccc[nH]5)cc34)cc2Cl)c1 [GW707818]	6	5	0	6	11	12	0	22	0	0
Cn1cc(-c2ccc3c(c2)CCN3C(=O)Cc2cccc(C(F)(F)F)c2)c2c(N)ncnc21 [GSK2606414]	0	0	25	0	0	0	4	0	0	38
Nc1nccc2scc(-c3ccc4c(c3)CCN4C(=O)Cc3cc(F)ccc3F)c12 [GSK2587663]	1	0	19	0	0	0	0	0	20	0
Cn1ccc2ncnc(Nc3ccc(Oc4cccc(Cl)c4)c(Cl)c3)c21	18	0	9	19	0	0	24	26	0	26
Nc1nc(-c2ccc3c(N)n[nH]c3c2)cc(N2CCCCC2)n1 [GSK2228768]	2	20	6	0	0	0	5	0	9	0
CC(C)N1CCC(n2cnc(-c3ccc(F)cc3)c2-c2ccnc(N)n2)CC1 [SB-223132]	19	23	0	26	0	0	0	0	7	0
CC(C)(C)c1ccc(-n2cnc3c(N)ncnc32)cc1 [SKF-97263]	9	0	22	0	0	0	0	0	30	13

Compound	%Inh [1] [%]	%Inh [2] [%]	%Inh [3] [%]	%Inh [4] [%]	%Inh [5] [%]	%Inh [6] [%]	%Inh [7] [%]	%Inh [8] [%]	%Inh [9] [%]	%Inh [10] [%]
Cl.O=S(=O)(c1cccc(F)c1)c1ccc(Nc2ncnc3cc(Br)sc23)cc1Cl [GSK306886]	1	0	0	1	1	9	4	10	11	0
Cc1cc(N2CCC(NS(=O)(=O)c3ccc(F)cc3)CC2)nc(Nc2cccc(C#N)c2)n1.O=C(O)C(F)(F)F [GSK1653537]	0	19	6	0	0	0	0	0	18	0
CS(=O)(=O)CCNCc1nc(-c2ccc3ncnc(Nc4ccc(OCc5cccc(F)c5)c(Cl)c4)c3c2)cs1.Cl [GW583340]	19	9	0	0	0	7	3	16	10	0
OCCOCCn1ccc2ncnc(Nc3ccc(Oc4cccc(Cl)c4)c(Cl)c3)c21	0	0	18	0	0	0	0	0	6	0
CCC(CC)(CC)n1cnc2c(N)ncnc21 [SKF-97620]	10	51	14	0	0	10	2	0	0	24
N#Cc1ccc(Oc2ccc(Nc3ncnc4cc[nH]c34)cc2Cl)cc1	35	45	24	19	27	15	0	13	20	25
CCn1c(-c2ccncc2)nc2cnccc21 [SB-735216]	0	47	0	0	0	0	0	0	0	13
c1ccc(-c2ccc3c(-c4ccnc(Nc5ccc6c(c5)OCCO6)n4)cnn3n2)cc1 [GW818941]	6	28	18	0	83	0	0	7	0	8
Cl.Cl.c1ccc(-c2cc3ccncc3cc2OC2CCNCC2)cc1 [GSK1122999]	15	31	47	0	0	2	2	12	13	0
Clc1cccc(-c2nc(Nc3ccncc3)c3ccccc3n2)c1 [GW873004]	0	0	37	16	0	0	0	0	0	0
O=C(Nc1ccccc1F)NC1CCN(c2ccnc(Nc3ccc(F)cc3)n2)C1 (stereo not shown) [GSK1379722]	2	16	0	0	0	0	6	0	18	0
O=C(Nc1n[nH]c2nc(-c3ccco3)c(Br)cc12)c1ccc(CN2CCCC2)cc1.O=C(O)[C@H](O)[C@@H](O)C(=O)O [SB-742352]	0	7	0	0	0	0	0	11	0	50
Fc1cccc(COc2ccc(Nc3ncnc4cc[nH]c34)cc2Cl)c1	30	35	10	26	0	22	5	48	10	22
COc1cc2c(Nc3cccc(NC(=O)c4ccccc4)c3)ncnc2cc1OCCCN1CCOCC1 [GSK223810]	4	0	5	0	0	0	0	0	22	63
O=C(CCO)NCCn1ccc2ncnc(Nc3ccc(Oc4cccc(C(F)(F)F)c4)c(Cl)c3)c21	0	2	28	0	0	0	0	0	0	0
CS(=O)(=O)CCNCc1ccc(-c2ccc3ncnc(Nc4ccc(OCc5ccccc5)c(Cl)c4)c3c2)o1.Cl [GW574783]	0	0	7	0	0	0	0	0	0	0
O=C(NCCCN1CCCC1=O)c1cnc(NCc2cc(Cl)ccc2Cl)nc1NC1CCNCC1	5	0	0	3	0	0	0	0	10	0
